HEK293 tox: Cytotoxic Profiling in HEK 293 Cell Line of Diverse Libraries Using Quantitative High-Throughput Screening | AID 1345083, 2018 | HEK 293 viability, ATP luminescence (CellTiter-Glo), 48-72 h | actives 6.6% (n = 94,000) | Potency, µM (titrated, usually from 115 µM), usual class: inhibitors; note: nearly all actives have a fitted effect of over 60% in size
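HEK 293 seeded at 250 cells/well receive compound via pintool. After 48 or 72 hr at 37 degree Celsius, 5% CO2 and 95% humidity, CellTiter-Glo is dispensed and luminescence read following 10 min at room temperature.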
NIH3T3 tox: Cytotoxic Profiling in NIH 3T3 Cell Line of Diverse Libraries Using Quantitative High-Throughput Screening | Potency, µM (highest dose often 96.7 µM), most hits filed as inhibitors | NIH 3T3 viability, CellTiter-Glo ATP luminescence, 48-72 h | actives 4.3% (n = 94,000); note: nearly all actives have a fitted effect of over 55% in size
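Viability of NIH 3T3 cells after 48 or 72 hr compound treatment at 37 °C was assessed by CellTiter-Glo, with luminescence imaged following a 10 min room-temperature step.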
hNpr1 antagonist: Natriuretic polypeptide receptor (hNpr1) antagonism - Primary qHTS; actives 1.6% (n = 76,000); Atrial natriuretic peptide receptor 1 (Homo sapiens), P16066; HEK293 hNpr1 GloSensor cGMP, ANP-stimulated luminescence; Potency, µM (series often up to 46.3 µM), actives largely listed as inhibitors; calls by dose curve; note: nearly all actives have a fitted effect of over 60% in size
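HEK293 cells stably expressing human Npr1 and cGMP GloSensor pGS-40F, loaded 2 h with 2% GloSensor reagent, given compound 30 min at room temperature. Luminescence read before and 20 min after 0.1 nM hNppA.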
Luciferase inh: Firefly luciferase inhibition profiling of diverse chemical library using quantitative high-throughput screening; Luciferin 4-monooxygenase (Photinus pyralis), P08659; purified P. pyralis luciferase, luminescence, biochemical; Potency, µM (top dose mostly 115 µM), most hits filed as inhibitors; actives 2.5% (n = 76,000); note: nearly all actives have a fitted effect of over 65% in size
Target sequence (P08659 whole entry, looked up): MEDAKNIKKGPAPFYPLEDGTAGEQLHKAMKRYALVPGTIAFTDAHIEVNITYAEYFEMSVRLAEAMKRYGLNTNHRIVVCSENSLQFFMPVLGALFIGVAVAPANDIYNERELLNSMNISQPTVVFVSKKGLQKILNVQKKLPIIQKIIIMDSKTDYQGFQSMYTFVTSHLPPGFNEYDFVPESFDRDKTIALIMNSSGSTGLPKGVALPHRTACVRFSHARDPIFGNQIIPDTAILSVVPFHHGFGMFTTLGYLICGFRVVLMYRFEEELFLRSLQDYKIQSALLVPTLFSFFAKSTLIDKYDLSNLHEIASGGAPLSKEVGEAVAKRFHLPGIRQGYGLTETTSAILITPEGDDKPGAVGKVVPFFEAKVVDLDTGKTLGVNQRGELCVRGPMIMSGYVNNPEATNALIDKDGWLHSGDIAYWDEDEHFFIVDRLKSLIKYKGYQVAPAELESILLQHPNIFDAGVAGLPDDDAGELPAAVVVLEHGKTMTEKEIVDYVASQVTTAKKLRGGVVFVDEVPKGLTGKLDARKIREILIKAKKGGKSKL
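FLuc 10nM, D-luciferin 10uM, ATP 10uM, Mg acetate 10mM, Tris acetate pH 7.5, Tween/BSA; cpd qHTS; enzyme added last; CCD luminescence.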
Npr1 antag conf: Natriuretic polypeptide receptor (hNpr1) antagonism - Confirmation. Potency, µM (titrated, usually from 57.6 µM), hits mostly inhibitors. HEK293 hNpr1 cGMP GloSensor luminescence, ANP-stimulated. AID 1347044, 2019. shares compounds with hNpr1 antagonist. actives 76% (n = 1,400); calls by dose curve; note: nearly all actives have a fitted effect of over 70% in size
Npr2 selectivity: Natriuretic polypeptide receptor (hNpr2) antagonism - Subtype selectivity assay; shares compounds with hNpr1 antagonist; AID 1347046, 2019; actives 67% (n = 1,400); Potency, µM (top dose mostly 57.6 µM), hits mostly inhibitors; HEK293 hNpr2 GloSensor cGMP luminescence, CNP-stimulated; calls by dose curve; note: nearly all actives have a fitted effect of over 70% in size
FLuc counter: Natriuretic polypeptide receptor (hNpr1) antagonism - Confirmation firefly luciferase (FLuc) inhibition counterscreen | shares compounds with hNpr1 antagonist | purified FLuc enzyme, luminescence, Km substrate | Potency, µM (titrated, usually from 57.6 µM), most hits filed as inhibitors | actives 0.7% (n = 1,400); note: series mostly up to about 58 µM
GloSensor ctrl: Natriuretic polypeptide receptor (hNpr1) antagonism - Counterscreen GloSensor control cell line; shares compounds with hNpr1 antagonist; HEK293 GloSensor cGMP, SNP-stimulated, luminescence; Potency, µM (top dose mostly 57.6 µM), usual class: inhibitors; actives 69% (n = 1,400); calls by dose curve; note: nearly all actives have a fitted effect of over 70% in size
Of the large screens only hits and unclear results are named; the others gave an inactive call (follow-up assays come after a bar, where shown). Hits are enriched below; roughly 11% of the tested compounds scored in any of these assays. Unless noted, calls come from the whole dose curve; as a rule, active = well fitted curve in the direction sought with a large enough effect; inconclusive = small, poorly fitted or top-dose-only effect, or another doubt; inactive = no such curve, though single readings can be large; an effect the other way counts as inactive or inconclusive.

COc1ccc(-c2ccc3nnc(CNC(=O)c4cccn4C)n3n2)cc1	none
COc1ccc(-c2ccc(C(=O)Nc3cccc(C(F)(F)F)c3)cc2)nn1	HEK293 tox inconclusive (no result: hNpr1 antagonist, Luciferase inh)
O=C(NC1CCCN(c2ccc3nnc(-c4ccccc4)n3n2)C1)c1ccc(F)cc1 (centres undefined)	none (no result: hNpr1 antagonist, Luciferase inh)
COc1ccc(C(=O)NC2CCCN(c3ccc4nnc(C5CC5)n4n3)C2)cc1 (centres undefined)	none (no result: hNpr1 antagonist, Luciferase inh)
CC1(c2ccccc2)CCCN(C(=O)c2cnc(-c3cccnc3)nc2)C1 (centres undefined)	HEK293 tox inconclusive, NIH3T3 tox inconclusive
C[S+](=O)([O-])CCn1ncc2cc(OCC3CCN(c4ncc(F)cn4)CC3)ccc21	none (no result: HEK293 tox, NIH3T3 tox, hNpr1 antagonist, Luciferase inh) | Npr1 antag conf 13µM | Npr2 selectivity inconclusive | FLuc counter inactive | GloSensor ctrl 11µM
CCCC(=O)N1CCC2(CC1)CC(N(Cc1ccc(F)cc1)C1CC1)CCO2 (centres undefined)	HEK293 tox inconclusive | Npr1 antag conf inactive | Npr2 selectivity inactive | FLuc counter inactive | GloSensor ctrl inactive
CCc1ccc(CN2CCC(O)(Cc3cc(-c4cccc(OC)c4)no3)CC2)o1	HEK293 tox inconclusive, NIH3T3 tox inconclusive | Npr1 antag conf inactive | Npr2 selectivity inactive | FLuc counter inactive | GloSensor ctrl inconclusive
CC#CCn1cc2c3c(cccc31)[C@H](CC(C)C)N[C@H](C(=O)NCc1ccc(OC)cc1)C2	HEK293 tox inconclusive, NIH3T3 tox inconclusive
COc1ccc(-c2cc(C[C@H]3CNCC[C@H]3CC(=O)N3CCN(C)CC3)no2)cc1	NIH3T3 tox inconclusive
COc1ccc(CC(=O)N2CCC(Cc3nc(-c4ccc(OC)cc4)no3)CC2)cc1	HEK293 tox inconclusive, NIH3T3 tox inconclusive, hNpr1 antagonist 2.8µM | Npr1 antag conf 3.1µM | Npr2 selectivity 3.4µM | FLuc counter inactive | GloSensor ctrl 3.4µM
CN(C)C[C@@H]1CN(Cc2ccccn2)C[C@H]1NC(=O)c1cccc(Cl)c1	HEK293 tox inconclusive, NIH3T3 tox inconclusive
COc1ccc(-c2noc(COC(=O)C3=CN(C)S(=O)(=O)N=C3C)n2)cc1	HEK293 tox inconclusive, hNpr1 antagonist 7.9µM | Npr1 antag conf 12µM | Npr2 selectivity 17µM | FLuc counter inactive | GloSensor ctrl 14µM
CC1=NS(=O)(=O)N(C)C=C1C(=O)OCc1nc(-c2ccccc2F)no1	hNpr1 antagonist inconclusive | Npr1 antag conf inconclusive | Npr2 selectivity inconclusive | FLuc counter inactive | GloSensor ctrl inconclusive
O=C(NC1CCCC1)N1CCCC(Cn2c(C3CC3)nc3cccnc32)C1 (centres undefined)	none
CCNC(=O)NCC1Cn2cccc2CN1C (centres undefined)	none
COc1cccc(CN2CC(Oc3ccccc3C(=O)N3CCOCC3)C2)c1	none (no result: hNpr1 antagonist, Luciferase inh)
CN1CCCN(C(=O)c2cn3ccnc(-c4ccccc4)c3n2)CC1	none

Compound activity as filed in PubChem.
